Test results as given in PubChem BioAssay AID1159580 (chemical genetic matrix, 2015).
“And” between values parts separate entries of the source, which are not always exact repeats. Equal entries are not always repeated. Screen size: about 5,500 compounds; about 2,000 (36%) were called active. Not shown: some 18% with an inconclusive outcome. Rule as the data show it: active = normalized growth mostly below about 0.91 (no sharp cut-off); inconclusive = no clear call, values can overlap the other calls; inactive = mostly above about 0.92. The list shows a part of the results.

Test: chemical genetic growth profiling, strain panel (AID 1159580);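 also: tested at 20 µM; growth read once vehicle control cultures reached saturation at 30 °C; 1 = growth at the plate median or of vehicle wells; lower values mean less growth of the strain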
Conditions: growth OD

Measured: normalized growth

CC(C)=CCCC1(C)C=Cc2c(O)c3c(c(CC=C(C)C)c2O1)OC12C(CC4CC1C(C)(C)OC2(C/C=C(/C)C(=O)O)C4O)C3=O (configuration not stated)
inactive: S. cerevisiae deletion strains, locus YAL013W, strain DEP1, stronger effect = lower value 1.01 | S. cerevisiae deletion strains, locus YBR021W, strain FUR4, stronger effect = lower value 1.07 | S. cerevisiae deletion strains, locus YBR229C, strain ROT2, stronger effect = lower value 0.959 | S. cerevisiae deletion strains, locus YCL029C, strain bik1, stronger effect = lower value 0.994 | S. cerevisiae deletion strains, locus YDL035C, strain GPR1, stronger effect = lower value 0.961 | S. cerevisiae deletion strains, locus YDL074C, strain BRE1, stronger effect = lower value 1.01 | S. cerevisiae deletion strains, locus YDL101C, strain DUN1, stronger effect = lower value 0.978 | S. cerevisiae deletion strains, locus YDL185W, strain tfp1, stronger effect = lower value 0.997 | S. cerevisiae deletion strains, locus YDL192W, strain arf1, stronger effect = lower value 0.947 | S. cerevisiae deletion strains, locus YDR101C, strain arx1, stronger effect = lower value 0.96 | S. cerevisiae deletion strains, locus YDR162C, strain NBP2, stronger effect = lower value 0.851 | S. cerevisiae deletion strains, locus YDR318W, strain mcm21, stronger effect = lower value 0.988 | S. cerevisiae deletion strains, locus YDR388W, stronger effect = lower value 0.99 | S. cerevisiae deletion strains, locus YDR502C, strain sam2, stronger effect = lower value 1.02 | S. cerevisiae deletion strains, locus YEL061C, strain CIN8, stronger effect = lower value 0.989 | S. cerevisiae deletion strains, locus YER110C, stronger effect = lower value 0.981 | S. cerevisiae deletion strains, locus YER155C, strain BEM2, stronger effect = lower value 1.04 | S. cerevisiae deletion strains, locus YER167W, strain BCK2, stronger effect = lower value 1.01 | S. cerevisiae deletion strains, locus YGL078C, strain dbp3, stronger effect = lower value 1.01 | S. cerevisiae deletion strains, locus YGL086W, strain mad1, stronger effect = lower value 0.993 | S. cerevisiae deletion strains, locus YGL248W, strain PDE1, stronger effect = lower value 0.994 | S. cerevisiae deletion strains, locus YGR135W, strain pre9, stronger effect = lower value 1.06 | S. cerevisiae deletion strains, locus YGR229C, strain SMI1, stronger effect = lower value 0.988 | S. cerevisiae deletion strains, locus YGR252W, strain gcn5, stronger effect = lower value 1.17 | S. cerevisiae deletion strains, locus YHR030C, strain SLT2, stronger effect = lower value 1.01 and 0.984 | S. cerevisiae deletion strains, locus YHR079C, strain IRE1 (second series), stronger effect = lower value 0.981 | S. cerevisiae deletion strains, locus YHR079C, strain IRE1, stronger effect = lower value 0.985 | S. cerevisiae deletion strains, locus YHR094C, strain hxt1, stronger effect = lower value 1 | S. cerevisiae deletion strains, locus YHR129C, strain ARP1, stronger effect = lower value 1.02 | S. cerevisiae deletion strains, locus YHR200W, strain rpn10, stronger effect = lower value 1.01 | S. cerevisiae deletion strains, locus YIL066C, strain RNR3, stronger effect = lower value 0.97 | S. cerevisiae deletion strains, locus YIL073C, strain SPO22, stronger effect = lower value 1.07 | S. cerevisiae deletion strains, locus YIL125W, strain kgd1, stronger effect = lower value 0.992 | S. cerevisiae deletion strains, locus YIR030C, strain dcg1, stronger effect = lower value 0.997 | S. cerevisiae deletion strains, locus YJL095W, strain BCK1, stronger effect = lower value 0.884 and 1.01 | S. cerevisiae deletion strains, locus YJL134W, strain LCB3, stronger effect = lower value 0.993 | S. cerevisiae deletion strains, locus YJL168C, strain set2, stronger effect = lower value 0.995 | S. cerevisiae deletion strains, locus YJL187C, strain SWE1 (second series), stronger effect = lower value 0.972 | S. cerevisiae deletion strains, locus YJR066W, strain TOR1, stronger effect = lower value 0.935 | S. cerevisiae deletion strains, locus YKL009W, strain mrt4, stronger effect = lower value 1.02 | S. cerevisiae deletion strains, locus YKL068W, stronger effect = lower value 0.996 | S. cerevisiae deletion strains, locus YKL085W, strain MDH1 (second series), stronger effect = lower value 1.02 | S. cerevisiae deletion strains, locus YKL085W, strain MDH1, stronger effect = lower value 1.02 | S. cerevisiae deletion strains, locus YKL190W, strain CNB1, stronger effect = lower value 0.988 | S. cerevisiae deletion strains, locus YKR001C, strain vps1, stronger effect = lower value 0.961 | S. cerevisiae deletion strains, locus YLR039C, strain RIC1, stronger effect = lower value 0.774 | S. cerevisiae deletion strains, locus YLR058C, strain SHM2, stronger effect = lower value 0.98 | S. cerevisiae deletion strains, locus YLR102C, strain apc9, stronger effect = lower value 1.01 | S. cerevisiae deletion strains, locus YLR113W, strain HOG1, stronger effect = lower value 0.92 | S. cerevisiae deletion strains, locus YLR268W, strain sec22, stronger effect = lower value 0.93 | S. cerevisiae deletion strains, locus YLR330W, strain CHS5, stronger effect = lower value 1.01 | S. cerevisiae deletion strains, locus YLR342W, strain FKS1 (second series), stronger effect = lower value 0.96 | S. cerevisiae deletion strains, locus YLR371W, strain rom2, stronger effect = lower value 1.03 | S. cerevisiae deletion strains, locus YLR418C, strain cdc73, stronger effect = lower value 0.936 | S. cerevisiae deletion strains, locus YML016C, strain PPZ1, stronger effect = lower value 0.987 | S. cerevisiae deletion strains, locus YML032C, strain rad52, stronger effect = lower value 0.978 | S. cerevisiae deletion strains, locus YML124C, strain tub3, stronger effect = lower value 1.01 | S. cerevisiae deletion strains, locus YMR078C, strain ctf18, stronger effect = lower value 0.997 | S. cerevisiae deletion strains, locus YMR223W, strain ubp8, stronger effect = lower value 0.991 | S. cerevisiae deletion strains, locus YMR307W, strain GAS1, stronger effect = lower value 0.95 | S. cerevisiae deletion strains, locus YNL067W, strain RPL9B, stronger effect = lower value 0.996 | S. cerevisiae deletion strains, locus YNL128W, strain TEP1, stronger effect = lower value 0.967 | S. cerevisiae deletion strains, locus YNL153C, strain GIM3, stronger effect = lower value 1.04 | S. cerevisiae deletion strains, locus YNL183C, strain NPR1, stronger effect = lower value 0.936 | S. cerevisiae deletion strains, locus YNL233W, strain BNI4, stronger effect = lower value 1.06 | S. cerevisiae deletion strains, locus YNL250W, strain rad50, stronger effect = lower value 0.993 | S. cerevisiae deletion strains, locus YNL271C, strain bni1, stronger effect = lower value 0.99 | S. cerevisiae deletion strains, locus YNL298W, strain CLA4, stronger effect = lower value 0.986 | S. cerevisiae deletion strains, locus YNL307C, strain MCK1, stronger effect = lower value 0.942 | S. cerevisiae deletion strains, locus YNL322C, strain KRE1, stronger effect = lower value 1 | S. cerevisiae deletion strains, locus YNR052C, strain pop2, stronger effect = lower value 1 | S. cerevisiae deletion strains, locus YOL012C, strain htz1 1.58 | S. cerevisiae deletion strains, locus YOL147C, strain pex11, stronger effect = lower value 1 | S. cerevisiae deletion strains, locus YOR061W, strain CKA2, stronger effect = lower value 0.967 | S. cerevisiae deletion strains, locus YOR069W, strain VPS5, stronger effect = lower value 0.988 | S. cerevisiae deletion strains, locus YOR136W, strain idh2, stronger effect = lower value 1.01 | S. cerevisiae deletion strains, locus YOR144C, strain elg1, stronger effect = lower value 1 | S. cerevisiae deletion strains, locus YOR184W, strain ser1, stronger effect = lower value 0.903 | S. cerevisiae deletion strains, locus YOR231W, strain MKK1, stronger effect = lower value 0.963 | S. cerevisiae deletion strains, locus YOR316C, strain cot1, stronger effect = lower value 0.994 | S. cerevisiae deletion strains, locus YPL256C, strain CLN2, stronger effect = lower value 0.957 | S. cerevisiae deletion strains, locus YPR119W, strain clb2, stronger effect = lower value 0.994 | S. cerevisiae deletion strains, locus YPR141C, strain kar3, stronger effect = lower value 0.991 | S. cerevisiae deletion strains, locus YPR163C, strain tif3, stronger effect = lower value 0.967 | S. cerevisiae deletion strains, locus YPR167C, strain met16, stronger effect = lower value 1.02 | S. cerevisiae deletion strains, strain wtn01, stronger effect = lower value 0.972 | S. cerevisiae strains, strain wild type, stronger effect = lower value 0.968
